Measured values taken from the supplement of paper PMC10849652.
Of roughly 8,800 targets only a part is listed; those with a hit were picked by preference. About 0.5% of all pairs of compound and target were hits.

Compound: O=C1NC(=O)C(c2cnc3ccccn23)=C1c1cn2c3c(cc(F)cc13)CN(C(=O)N1CCCCC1)CC2
Experiment: log2 fold change, soluble protein after heating vs DMSO (PISA); higher = thermal stabilisation; K562 lysate, 10 uM; active = over 0.2 and 3.5 SD of the protein, either way, in both replicates (recomputed)
Summary of the method: (§1)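 K562 pellets were dounce-homogenised in PBS pH 7.4 containing 1 mM MgCl2, and the crude extract, at 1 mg/mL protein, was exposed to 10 μM compound for 30 min. Aliquots were heated for 3 min across 48°C-58°C, pooled, brought to 0.5% NP-40 at 4°C and spun at 21,000xg for 90 min, with the supernatant taken as soluble protein. TMTpro 16plex LC-MS/MS with equalised channel sums quantified that protein. Values are log-two fold changes in thermal stability relative to solvent controls, taken from duplicates.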

Sequence of UniProt Q9H6D7 (Q9H6D7 whole entry, looked up): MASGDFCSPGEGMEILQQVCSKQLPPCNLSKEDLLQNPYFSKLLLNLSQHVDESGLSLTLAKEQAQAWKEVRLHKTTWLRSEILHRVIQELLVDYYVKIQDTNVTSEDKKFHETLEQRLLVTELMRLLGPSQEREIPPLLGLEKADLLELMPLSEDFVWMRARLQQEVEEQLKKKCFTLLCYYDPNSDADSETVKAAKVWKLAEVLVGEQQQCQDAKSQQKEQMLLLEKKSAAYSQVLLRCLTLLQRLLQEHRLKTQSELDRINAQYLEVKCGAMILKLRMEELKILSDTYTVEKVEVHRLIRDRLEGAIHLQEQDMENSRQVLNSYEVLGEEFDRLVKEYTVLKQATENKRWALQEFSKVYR
Sequence of UniProt Q01581 (Q01581 whole entry, looked up): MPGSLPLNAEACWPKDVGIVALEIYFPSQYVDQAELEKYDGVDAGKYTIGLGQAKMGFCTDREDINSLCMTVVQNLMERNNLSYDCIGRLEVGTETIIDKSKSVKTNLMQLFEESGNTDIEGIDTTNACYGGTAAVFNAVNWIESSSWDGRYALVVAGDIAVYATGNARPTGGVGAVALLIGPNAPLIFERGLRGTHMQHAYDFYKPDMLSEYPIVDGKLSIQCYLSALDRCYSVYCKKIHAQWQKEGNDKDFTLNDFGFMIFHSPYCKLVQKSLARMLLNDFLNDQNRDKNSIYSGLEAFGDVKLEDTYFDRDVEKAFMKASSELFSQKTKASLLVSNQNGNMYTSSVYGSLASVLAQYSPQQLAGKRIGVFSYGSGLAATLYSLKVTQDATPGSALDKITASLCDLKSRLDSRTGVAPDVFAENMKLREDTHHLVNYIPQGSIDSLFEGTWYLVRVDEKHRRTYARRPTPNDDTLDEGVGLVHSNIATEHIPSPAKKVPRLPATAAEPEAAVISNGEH
Sequence of UniProt Q99729 (Q99729 whole entry, looked up): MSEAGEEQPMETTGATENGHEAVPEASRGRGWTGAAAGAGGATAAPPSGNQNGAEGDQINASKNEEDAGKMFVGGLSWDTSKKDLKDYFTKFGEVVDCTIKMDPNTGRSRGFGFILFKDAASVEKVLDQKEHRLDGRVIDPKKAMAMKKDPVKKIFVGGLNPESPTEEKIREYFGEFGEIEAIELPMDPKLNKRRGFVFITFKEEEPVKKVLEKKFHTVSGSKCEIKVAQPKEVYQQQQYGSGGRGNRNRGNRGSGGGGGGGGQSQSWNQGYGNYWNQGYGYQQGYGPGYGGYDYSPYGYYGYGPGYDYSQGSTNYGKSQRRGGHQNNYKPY
Sequence of UniProt Q8IY47 (Q8IY47 whole entry, looked up): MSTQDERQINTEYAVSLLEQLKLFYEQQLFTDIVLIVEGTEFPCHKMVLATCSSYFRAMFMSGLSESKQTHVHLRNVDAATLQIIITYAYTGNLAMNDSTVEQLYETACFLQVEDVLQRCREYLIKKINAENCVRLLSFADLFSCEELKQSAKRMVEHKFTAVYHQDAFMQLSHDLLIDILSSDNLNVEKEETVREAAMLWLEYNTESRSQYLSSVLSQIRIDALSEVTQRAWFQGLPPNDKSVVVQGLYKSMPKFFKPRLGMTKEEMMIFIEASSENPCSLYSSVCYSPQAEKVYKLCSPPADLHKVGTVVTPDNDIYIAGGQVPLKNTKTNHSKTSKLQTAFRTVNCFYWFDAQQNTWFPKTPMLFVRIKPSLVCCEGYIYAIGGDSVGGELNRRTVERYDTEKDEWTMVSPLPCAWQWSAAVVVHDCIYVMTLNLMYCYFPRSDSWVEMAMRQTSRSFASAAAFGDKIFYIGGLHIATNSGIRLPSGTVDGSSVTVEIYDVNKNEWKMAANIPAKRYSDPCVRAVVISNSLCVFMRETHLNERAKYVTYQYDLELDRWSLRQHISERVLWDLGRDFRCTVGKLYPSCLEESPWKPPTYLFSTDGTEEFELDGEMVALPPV
Sequence of UniProt O00425 (O00425 whole entry, looked up): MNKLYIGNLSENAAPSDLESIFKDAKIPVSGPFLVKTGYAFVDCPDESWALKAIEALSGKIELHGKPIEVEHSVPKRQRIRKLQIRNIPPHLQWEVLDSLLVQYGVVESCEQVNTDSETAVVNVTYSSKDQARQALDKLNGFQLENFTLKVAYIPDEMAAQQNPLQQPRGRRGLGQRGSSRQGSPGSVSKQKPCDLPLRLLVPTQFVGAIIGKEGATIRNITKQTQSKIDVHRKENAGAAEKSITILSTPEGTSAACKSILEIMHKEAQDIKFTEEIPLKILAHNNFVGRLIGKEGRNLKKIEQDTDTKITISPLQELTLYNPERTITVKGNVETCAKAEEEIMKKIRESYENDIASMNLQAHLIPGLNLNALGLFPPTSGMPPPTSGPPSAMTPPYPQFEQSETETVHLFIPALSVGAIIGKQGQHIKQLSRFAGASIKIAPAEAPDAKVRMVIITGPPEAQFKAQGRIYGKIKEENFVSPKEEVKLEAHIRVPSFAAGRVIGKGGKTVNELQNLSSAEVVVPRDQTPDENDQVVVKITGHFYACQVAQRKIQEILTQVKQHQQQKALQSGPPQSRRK
Sequence of UniProt Q14103 (Q14103 whole entry, looked up): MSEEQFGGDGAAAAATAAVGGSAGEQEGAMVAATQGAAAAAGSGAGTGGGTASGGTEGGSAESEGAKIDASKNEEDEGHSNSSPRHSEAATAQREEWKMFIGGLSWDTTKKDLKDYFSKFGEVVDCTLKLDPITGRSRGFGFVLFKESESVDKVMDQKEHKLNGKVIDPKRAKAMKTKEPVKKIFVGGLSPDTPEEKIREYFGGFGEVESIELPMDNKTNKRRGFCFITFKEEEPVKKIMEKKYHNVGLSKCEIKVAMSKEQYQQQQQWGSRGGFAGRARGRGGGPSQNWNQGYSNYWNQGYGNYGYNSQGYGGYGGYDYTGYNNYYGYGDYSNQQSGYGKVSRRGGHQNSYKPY
Sequence of UniProt P32780 (P32780 whole entry, looked up): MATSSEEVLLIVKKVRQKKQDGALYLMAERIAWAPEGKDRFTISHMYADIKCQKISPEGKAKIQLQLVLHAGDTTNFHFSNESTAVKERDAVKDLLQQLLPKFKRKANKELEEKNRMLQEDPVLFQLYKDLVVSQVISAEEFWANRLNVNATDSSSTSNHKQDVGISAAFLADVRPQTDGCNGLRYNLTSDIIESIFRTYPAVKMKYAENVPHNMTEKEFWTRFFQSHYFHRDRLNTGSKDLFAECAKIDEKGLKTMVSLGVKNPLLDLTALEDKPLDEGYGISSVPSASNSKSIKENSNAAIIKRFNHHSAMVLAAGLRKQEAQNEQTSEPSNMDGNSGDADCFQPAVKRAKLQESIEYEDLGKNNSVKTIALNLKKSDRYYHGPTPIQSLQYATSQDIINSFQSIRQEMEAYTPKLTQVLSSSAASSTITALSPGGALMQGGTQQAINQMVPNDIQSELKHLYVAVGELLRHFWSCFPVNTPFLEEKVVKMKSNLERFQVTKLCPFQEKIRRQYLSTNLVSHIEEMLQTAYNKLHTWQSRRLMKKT
Sequence of UniProt Q15046 (Q15046 whole entry, looked up): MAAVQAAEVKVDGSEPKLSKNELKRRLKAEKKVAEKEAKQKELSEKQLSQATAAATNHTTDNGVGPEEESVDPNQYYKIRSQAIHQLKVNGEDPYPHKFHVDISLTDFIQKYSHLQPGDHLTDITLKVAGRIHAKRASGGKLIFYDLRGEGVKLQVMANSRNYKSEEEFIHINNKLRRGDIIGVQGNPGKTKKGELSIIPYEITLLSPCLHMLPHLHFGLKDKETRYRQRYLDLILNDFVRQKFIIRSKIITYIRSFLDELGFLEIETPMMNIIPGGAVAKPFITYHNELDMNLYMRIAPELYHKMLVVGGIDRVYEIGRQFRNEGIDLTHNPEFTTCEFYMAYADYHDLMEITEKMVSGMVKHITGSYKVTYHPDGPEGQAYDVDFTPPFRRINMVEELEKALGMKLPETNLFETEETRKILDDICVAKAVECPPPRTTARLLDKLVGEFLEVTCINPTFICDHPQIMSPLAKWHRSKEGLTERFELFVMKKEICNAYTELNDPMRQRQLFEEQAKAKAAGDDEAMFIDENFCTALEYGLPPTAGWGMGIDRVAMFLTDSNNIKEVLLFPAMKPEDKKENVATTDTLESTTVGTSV
Sequence of UniProt O75367 (O75367 whole entry, looked up): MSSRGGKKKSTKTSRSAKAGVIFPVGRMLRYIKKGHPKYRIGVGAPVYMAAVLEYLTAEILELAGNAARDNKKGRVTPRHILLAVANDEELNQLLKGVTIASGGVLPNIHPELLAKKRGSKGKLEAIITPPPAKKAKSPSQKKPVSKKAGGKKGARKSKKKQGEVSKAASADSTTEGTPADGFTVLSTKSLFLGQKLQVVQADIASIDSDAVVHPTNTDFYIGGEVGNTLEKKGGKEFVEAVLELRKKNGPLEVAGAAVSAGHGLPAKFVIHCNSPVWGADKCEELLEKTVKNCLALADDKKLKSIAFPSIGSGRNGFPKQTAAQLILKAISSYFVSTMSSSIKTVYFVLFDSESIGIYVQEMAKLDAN
Sequence of UniProt P49448 (P49448 whole entry, looked up): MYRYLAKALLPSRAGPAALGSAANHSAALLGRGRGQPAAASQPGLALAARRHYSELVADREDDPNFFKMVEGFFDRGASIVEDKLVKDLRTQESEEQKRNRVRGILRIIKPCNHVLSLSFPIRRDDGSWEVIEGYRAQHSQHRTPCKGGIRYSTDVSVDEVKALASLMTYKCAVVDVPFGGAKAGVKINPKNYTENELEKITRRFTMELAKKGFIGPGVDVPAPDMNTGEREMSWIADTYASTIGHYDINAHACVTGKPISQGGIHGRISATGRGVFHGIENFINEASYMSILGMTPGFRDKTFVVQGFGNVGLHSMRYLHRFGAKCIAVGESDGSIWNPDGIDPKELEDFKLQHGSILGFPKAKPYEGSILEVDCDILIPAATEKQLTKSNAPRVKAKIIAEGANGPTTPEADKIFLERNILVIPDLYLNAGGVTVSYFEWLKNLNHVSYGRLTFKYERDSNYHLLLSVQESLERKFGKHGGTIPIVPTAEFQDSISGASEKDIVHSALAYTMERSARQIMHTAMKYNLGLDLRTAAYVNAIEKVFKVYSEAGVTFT

log2 fold change, inactive:
GLUD2 (UniProt P49448) 0.026, HAUS4 (UniProt Q9H6D7) -0.017, HNRNPD isoform 2 (UniProt Q14103) 0.063, HECTD3 (UniProt Q5T447) -0.02, GTF2H1 (UniProt P32780) -0.024, KARS1 (UniProt Q15046) -0.026, HMGCS1 (UniProt Q01581) 0.013, HNRNPAB isoform 3 (UniProt Q99729) 0.008, ISOC2 (UniProt Q96AB3) 0, IGF2BP3 (UniProt O00425) 0, KBTBD2 (UniProt Q8IY47) 0.038, H2AFY (UniProt O75367) -0.02, KCT2 (UniProt Q8NC54) -0.04

Compound: c1cn2cc(-c3ccc4cn[nH]c4c3)nc(Nc3ccc(N4CCOCC4)cc3)c2n1 [entospletinib]
Experiment: as above
Summary of the method: as §1

log2 fold change, inactive:
GTPBP2 (UniProt Q9BX10) 0.056, GMDS (UniProt O60547) 0.032, HSPA8 (UniProt E9PK54) 0.012, ILK (UniProt Q13418) 0.096, HNRNPUL2 (UniProt Q1KMD3) -0.032, KDM1A (UniProt O60341) 0.01, INF2 (UniProt Q27J81) -0.09, ITPKA (UniProt P23677) 0.081, INTS3 (UniProt Q68E01) 0.009, KBTBD4 isoform 2 (UniProt Q9NVX7) -0.012, HNRNPL (UniProt P14866) 0.007, HK1 isoform 2 (UniProt P19367) 0.011, HAUS8 (UniProt Q9BT25) -0.051, IMMT (UniProt Q16891) 0.017, HIST2H2AA3 (UniProt Q6FI13) -0.106, HAUS6 (UniProt Q7Z4H7) 0.015, ISY1 isoform 1 (UniProt Q9ULR0) -0.02, HLCS (UniProt P50747) 0.009, HSD17B12 (UniProt Q53GQ0) 0.041, HAUS7 isoform 2 (UniProt Q99871) -0.124, GTF2A1 (UniProt P52655) 0.039, IL18R1 (UniProt Q13478) -0.084, IRAK4 (UniProt Q9NWZ3) 0.042, GLUD2 (UniProt P49448) -0.084, HAUS4 (UniProt Q9H6D7) -0.018, HNRNPD isoform 2 (UniProt Q14103) -0.006, HECTD3 (UniProt Q5T447) 0.022, GTF2H1 (UniProt P32780) 0.035, KARS1 (UniProt Q15046) 0.006, HMGCS1 (UniProt Q01581) -0.002, HNRNPAB isoform 3 (UniProt Q99729) -0.019, ISOC2 (UniProt Q96AB3) 0.033, IGF2BP3 (UniProt O00425) 0.006, KBTBD2 (UniProt Q8IY47) 0.026, H2AFY (UniProt O75367) 0.079, KCT2 (UniProt Q8NC54) -0.026
